# Screens deposited in PubChem by National Center for Advancing Translational Sciences (NCATS).
# An excerpt weighted towards active compounds, which were near 12% of everything screened.
# ALDH1A1 inh: inhibitors of human aldehyde dehydrogenase 1A1; AID 1030; Purified ALDH1A1, NADH fluorescence, propionaldehyde substrate; P00352; actives 7.3% (n = 220,000); Potency, µM (titrated, usually from 75.3 µM), for the others: at the highest dose activity, negative = inhibition, hits mostly inhibitors; active means well fitted inhibition curve with a large enough effect, not every such curve was filed as active; inconclusive means small, poorly fitted or top-dose-only effect, or another doubt; inactive means no such curve, though single readings can be large or run the other way;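 further: plate controls were no enzyme wells and a reference inhibitor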
# PLK1 PBD block: inhibitors of human PLK1 polo-box domain binding; actives 2.8% (n = 360,000); P53350; AID 720504; Plk1 PBD binding of FITC phosphopeptide, fluorescence polarization; Potency, µM, for the others: max response, negative = inhibition, actives largely listed as inhibitors; further: series mostly up to about 57 µM; nearly all actives have a fitted effect of over 65% in size
# Target sequence (P53350 whole entry, looked up, the tested form may be a part): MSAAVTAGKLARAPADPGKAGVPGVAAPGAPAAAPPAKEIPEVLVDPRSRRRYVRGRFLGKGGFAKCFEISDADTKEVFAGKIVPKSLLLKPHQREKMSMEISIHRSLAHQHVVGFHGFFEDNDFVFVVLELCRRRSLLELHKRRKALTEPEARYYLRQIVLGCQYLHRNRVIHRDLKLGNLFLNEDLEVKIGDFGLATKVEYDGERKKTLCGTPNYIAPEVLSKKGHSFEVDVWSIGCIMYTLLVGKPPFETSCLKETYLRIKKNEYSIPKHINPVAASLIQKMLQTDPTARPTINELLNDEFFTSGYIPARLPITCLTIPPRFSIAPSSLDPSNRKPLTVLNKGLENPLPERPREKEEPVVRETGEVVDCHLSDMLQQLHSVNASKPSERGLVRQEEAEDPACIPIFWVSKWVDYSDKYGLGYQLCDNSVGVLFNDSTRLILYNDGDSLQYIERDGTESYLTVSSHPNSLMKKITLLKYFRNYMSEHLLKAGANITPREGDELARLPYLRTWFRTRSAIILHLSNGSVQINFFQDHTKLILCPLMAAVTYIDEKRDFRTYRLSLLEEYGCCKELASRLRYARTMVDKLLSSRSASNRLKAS
# RORg inh: ROR gamma (mouse) transcription inhibition; Drosophila S2 Gal4-RORgamma UAS-luciferase reporter, 20 h; Potency, µM (titrated, usually from 53.6 µM), inactives show top-dose activity change, negative = inhibition, actives largely listed as inhibitors; actives 5.4% (n = 310,000); AID 2551; further: nearly all actives have a fitted effect of over 60% in size
#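 Schneider cells (Drosophila), stable Gal4 DBD–ROR gamma + UAS-luc; 1 hr cmpd preincubation; Cu2+ induction 700 uM final; 20 hr ambient; luminescence.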
# Sfp PPTase inh: inhibitors of Bacillus subtilis Sfp phosphopantetheinyl transferase; Q9F4F7; Biochemical Sfp PPTase activity, qHTS; Potency, µM, for inactives: largest response in the series, negative = inhibition, actives largely listed as inhibitors; actives 3.5% (n = 310,000);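 further: the enzyme is Sfp with the accession as filed and its product quenches rhodamine fluorescence; 0% = enzyme reaction without inhibitor and -100% = no enzyme wells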
#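 Buffer: 50 mM Hepes-Na pH 7.6, 10 mM MgCl2, 0.01% Nonidet P-40, 0.01% BSA. Enzyme 15 nM, pre-exposed to compound 15 min; substrates then added and fluorescence change tracked over 30 min.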
# VP16 counter: inhibits Gal4-VP16 luciferase reporter, ROR gamma counter-screen; Drosophila S2 Gal4-VP16 UAS-luciferase, luminescence, 20 h; Potency, µM (highest dose often 53.6 µM), for inactives: at the top dose activity, negative = inhibition, most hits filed as inhibitors; actives 3.5% (n = 310,000);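 further: Gal4-VP16 expression switched on by copper sulfate through the metallothionein promoter; nearly all actives have a fitted effect of over 50% in size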
# The depositor's hits bear a star; ? = inconclusive; / = not tested or not shown; [ ] = another dose, or the depositor's remark. Unless noted, the call rests on the fitted dose curve; in most records, active means well fitted curve in the direction sought with a large enough effect; inconclusive means small, poorly fitted or top-dose-only effect, or another doubt; inactive means no such curve, though single readings can be large; an effect the other way counts as inactive or inconclusive. Unless noted, on the % scale 0 is the no-effect control and ±100 the full control effect; potency means the concentration at half of the fitted maximal effect.
SMILES,ALDH1A1 inh,PLK1 PBD block,RORg inh,Sfp PPTase inh,VP16 counter
CCOc1ccc(S(=O)(=O)Nc2ncn[nH]2)cc1,/,-14%,-6%,17%,-1%
CCCCNC(=S)NNC(=O)C12CC3CC(CC(C3)C1)C2,0%,-3%,14µM*,15%,?
O=C(COC(=O)CCS(=O)(=O)c1ccc(F)cc1)NC1CCCCC1,/,0%,/,/,/
Oc1ccc(/C=N/NC(=S)Nc2cccnc2)cc1O,?,-28%,8.9µM*,-14%,?
C(=N\Nc1nc2ccccc2[nH]1)/c1cccs1,2.8µM*,-4%,3.2µM*,-19%,4.5µM*
COC(=O)C[C@H]1C=C[C@H](NC(=O)Nc2ccccc2F)[C@@H](CO)O1,/,1%,/,/,/
c1cc2c3c(cccc3c1)C(N1CCOCC1)=N2,/,-17%,-16%,0%,-5%
Cc1cc(=O)[nH]c(N/N=C/c2cccs2)n1,-14%,-13%,-6%,-11%,-5%
Cc1ccc(Nc2nc(C3CC3)cs2)cc1,?,/,?,45µM*,-21%
O=C(NC(=S)Nc1ccccc1N1CCOCC1)c1ccc(Br)cc1,/,-19%,/,18%,/
CCc1c(C)nc2nc(SCc3ccccc3Cl)[nH]n2c1=O,/,-29%,?,5%,25µM*
COc1ccccc1NS(=O)(=O)c1cc(N)ccc1N1CCOCC1,/,0%,/,/,/
COc1ccc(CN2C(=O)C(CC(=O)NCC3CCCCC3)CC(C(=O)N3CCOCC3)=C2C)cc1 (centres undefined),/,-1%,/,/,/
CC(=O)OCC(NC(=O)C(C)NC(=O)OC(C)(C)C)C1OC(n2ccc(=O)[nH]c2=O)C(OC(C)=O)C1OC(C)=O (centres undefined),/,/,31%,-16%,-5%
CCOC(=O)c1ccc(OCC2NCCc3cc(OC)c(OC)cc32)cc1 (centres undefined),/,-5%,-3%,3%,-11%
Cc1ccc(NC(=S)NCc2ccc3c(c2)OCO3)cc1,?,-10%,13µM*,-9%,16µM*
Clc1ccc2c(NCc3ccccn3)ncnc2c1,3.5µM*,-2%,-31%,-9%,-7%
O=C(Nc1ccc(Cl)cn1)c1cc(S(=O)(=O)N2CCCCC2)ccc1Cl,28µM*,-14%,1%,3%,-4%
N=c1c(S(=O)(=O)c2ccc(Br)cc2)cc2c(=O)n3ccccc3nc2n1C1CCCCC1,/,-3%,2%,1%,-3%
COc1ccc(OC)c(-n2c(Cn3c(-c4ccccn4)nc4ccccc43)n[nH]c2=S)c1,-1%,-23%,-15%,25µM*,-8%
O=S(=O)(Nc1ccc(O)c(Sc2nc3ccccc3s2)c1)c1ccc(F)cc1,?,-21%,88%,3%,?
CC1CN(C(=S)Nc2ccccc2)CC(C)O1 (centres undefined),/,-7%,-31%,-2%,-18%
Cc1ccccc1-c1ccc2ncnc(N(C)C)c2c1,?,/,?,?,-18%
COCC(=O)N(Cc1cc2ccc(C)cc2[nH]c1=O)c1ccccc1C,/,-9%,-11%,29%,-2%
CCc1cc2c3c(c1)/C(=C1/SC(N)=NC1=O)C(=O)N3C(C)(C)C=C2C,-1%,-9%,-22%,1%,-16%
SMILES,ALDH1A1 inh,PLK1 PBD block,RORg inh,Sfp PPTase inh,VP16 counter
Clc1ccc(CCNc2ncnc3nc[nH]c23)cc1,14%,-5%,-22%,-18%,11µM*
CC(C)(C)c1ccc(C(=O)NC(=S)NCc2ccco2)cc1,/,-1%,6.3µM*,6%,7.9µM*
Cc1ccc(C(=O)Nc2nc(-c3ccccn3)cs2)s1,/,-14%,/,/,/
COC(=O)Oc1ccc(/C=N/NC(=O)CSCc2ccc(Cl)cc2)cc1OC,?,-11%,-8%,7%,16µM*
S=c1[nH]nc(Cc2ccccc2)n1-c1cccc2ccccc12,?,-16%,4µM*,-10%,?
Nc1c(C(=O)N2CCOCC2)sc(=S)n1-c1ccccc1,8.9µM*,11µM*,7%,-87%,-2%
O=C(NNC(=S)NCc1ccc(Cl)cc1)c1cccnc1,/,-2%,?,7%,?
O=C(c1ccc(S(=O)(=O)Cc2cc(F)ccc2F)c([N+](=O)[O-])c1)N1CCCCC1,8.9µM*,?,-6%,-6%,-1%
Cc1cc(C)c2c(c1)C1C=CCC1C(c1ccc(S(=O)(=O)N3CCOCC3)cc1)N2 (centres undefined),?,3%,14%,40µM*,-2%
CCC/C(=N/NC(=O)c1cccc(Cl)c1)c1ccccc1,?,3%,13µM*,-5%,?
O=C(Cn1cc(S(=O)(=O)Cc2ccccc2)c2ccccc21)N1CCOCC1,/,-4%,24%,-30%,0%
CC(C)CCN1C(=O)c2ccc(-c3nc4ccccc4c(=O)o3)cc2C1=O,7.1µM*,-3%,-4%,6%,-1%
Cc1ccccc1CN1C(=O)CN(S(C)(=O)=O)CC1(C)C(=O)NCc1ccccc1 (centres undefined),/,-1%,/,/,/
COc1ccc(NC(=O)c2ccc3c(c2)C(=O)N(CC2CCCO2)C3=O)cc1O (centres undefined),/,-7%,2%,-7%,4%
O=C(Cc1cccc(C(F)(F)F)c1)Nc1ccccc1,-6%,24µM*,3%,0%,-17%
COc1ccc(CCNC(=O)CSc2ccccc2)cc1OC,-4%,-1%,?,4%,-8%
Cc1onc(-c2ccccc2)c1C(=O)N/N=C(\N)COc1ccc(Cl)cc1,2%,2%,1µM*,5%,1.3µM*
O=C1NC[C@H](CCCCN2C[C@H](Cc3ccccc3)N(CCC3CCCCC3)C(=O)C2=O)N(Cc2ccccc2)C1=O,/,2%,/,/,/
O=Nc1nc2ncccn2c1-c1ccccc1,/,7.5µM*,/,/,/
CCOC(=O)c1ccc(N2C(=O)CC(C3CCCO3)C2=O)cc1 (centres undefined),-5%,-3%,20%,8%,0%
CC1(C)C2(C#N)C(=O)NC(=O)C12C#N (centres undefined),/,4%,/,/,/
O=C1CCC(C(=O)OCC(=O)c2ccccc2)N1 (centres undefined),6%,27µM*,38%,10%,6%
COc1ccc(C(=O)NCC(=O)N=Nc2c(O)n(Cc3ccccc3)c3ccccc23)cc1OC,18µM*,0%,-15%,14%,-6%
COc1ccc(-c2ccc(C(C)=O)cc2)cc1C1C2C=CCC(C)C2C(=O)N1Cc1ccccc1 (centres undefined),/,/,14%,-6%,5%
CC1CCCC(NC(=O)CCS(=O)(=O)c2cc3c(cc2Cl)NC(=O)CO3)C1C (centres undefined),/,27µM*,-6%,29%,-7%
CN(C)C(CNC(=O)c1cccc(S(=O)(=O)N2CCN(c3ccc(F)cc3)CC2)c1)c1ccccc1 (centres undefined),/,-6%,/,/,/
CC1(C)Cc2c(cnn2-c2cccc(F)c2)C(NC(=O)CSc2ccncc2)C1 (centres undefined),/,-8%,-28%,9%,4%
